PubChem BioAssay AID1159580 (chemical genetic matrix, 2015)
Where “and” joins values, the source holds several entries; their conditions need not be identical. Identical values can stand only once. Hit rate of the full screen: of about 5,500 compounds, about 2,000 (36%) were called active. Inconclusive results (about 18%) are left out. No stated cut-off is given here; in the data, active means normalized growth mostly below about 0.91 (no sharp cut-off); inconclusive means no clear call, values can overlap the other calls; inactive means mostly above about 0.92. This is one part of the list.

Assay: chemical genetic growth profiling, strain panel (AID 1159580);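 further: tested at 20 µM; growth read once vehicle control cultures reached saturation at 30 °C; 1 = growth at the plate median or of vehicle wells; lower values mean less growth of the strain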
Conditions: growth OD

Measured: normalized growth

Nc1ccc(S(=O)(=O)Nc2ccnn2-c2ccccc2)cc1
inactive: S. cerevisiae deletion strains, locus YJR075W, strain HOC1, hits give low values 1.02 and 1.03 | S. cerevisiae deletion strains, locus YKL009W, strain mrt4, hits give low values 0.976 | S. cerevisiae deletion strains, locus YKL068W, hits give low values 1 | S. cerevisiae deletion strains, locus YKL085W, strain MDH1 (second series), hits give low values 0.999 | S. cerevisiae deletion strains, locus YKL085W, strain MDH1, hits give low values 0.999 | S. cerevisiae deletion strains, locus YKL160W, strain elf1, hits give low values 0.989 | S. cerevisiae deletion strains, locus YKL190W, strain CNB1, hits give low values 1.01 | S. cerevisiae deletion strains, locus YKR001C, strain vps1, hits give low values 0.992 | S. cerevisiae deletion strains, locus YKR026C, strain gcn3, hits give low values 0.965 | S. cerevisiae deletion strains, locus YKR091W, strain srl3, hits give low values 0.997 | S. cerevisiae deletion strains, locus YLL001W, strain dnm1, hits give low values 0.979 | S. cerevisiae deletion strains, locus YLL026W, hits give low values 0.997 | S. cerevisiae deletion strains, locus YLL041C, strain sdh2, hits give low values 0.986 | S. cerevisiae deletion strains, locus YLR027C, strain aat2, hits give low values 0.985 | S. cerevisiae deletion strains, locus YLR039C, strain RIC1, hits give low values 0.982 | S. cerevisiae deletion strains, locus YLR058C, strain SHM2, hits give low values 1.01 | S. cerevisiae deletion strains, locus YLR102C, strain apc9, hits give low values 0.99 | S. cerevisiae deletion strains, locus YLR113W, strain HOG1, hits give low values 0.998 | S. cerevisiae deletion strains, locus YLR221C, strain rsa3, hits give low values 0.986 | S. cerevisiae deletion strains, locus YLR258W, strain gsy2, hits give low values 0.998 | S. cerevisiae deletion strains, locus YLR262C, strain YPT6 (second series), hits give low values 0.885 | S. cerevisiae deletion strains, locus YLR262C, strain YPT6, hits give low values 0.993 | S. cerevisiae deletion strains, locus YLR268W, strain sec22, hits give low values 0.998 | S. cerevisiae deletion strains, locus YLR320W, strain mms22, hits give low values 1.03 | S. cerevisiae deletion strains, locus YLR330W, strain CHS5, hits give low values 1 | S. cerevisiae deletion strains, locus YLR342W, strain FKS1 (second series), hits give low values 0.983 | S. cerevisiae deletion strains, locus YLR342W, strain FKS1, hits give low values 1.01 | S. cerevisiae deletion strains, locus YLR357W, strain rsc2, hits give low values 1 | S. cerevisiae deletion strains, locus YLR370C, strain arc18, hits give low values 1.01 | S. cerevisiae deletion strains, locus YLR371W, strain rom2, hits give low values 0.99 | S. cerevisiae deletion strains, locus YLR384C, strain iki3, hits give low values 0.977 | S. cerevisiae deletion strains, locus YLR418C, strain cdc73, hits give low values 1.01 | S. cerevisiae deletion strains, locus YML016C, strain PPZ1, hits give low values 1.01 | S. cerevisiae deletion strains, locus YML032C, strain rad52, hits give low values 0.996 | S. cerevisiae deletion strains, locus YML120C, strain ndi1, hits give low values 0.99 | S. cerevisiae deletion strains, locus YML124C, strain tub3, hits give low values 1 | S. cerevisiae deletion strains, locus YMR058W, strain fet3, hits give low values 0.986 | S. cerevisiae deletion strains, locus YMR078C, strain ctf18, hits give low values 0.998 | S. cerevisiae deletion strains, locus YMR125W, strain sto1, hits give low values 0.954 | S. cerevisiae deletion strains, locus YMR129W, hits give low values 0.988 | S. cerevisiae deletion strains, locus YMR205C, strain PFK2, hits give low values 1.05 | S. cerevisiae deletion strains, locus YMR223W, strain ubp8, hits give low values 0.991 | S. cerevisiae deletion strains, locus YMR231W, strain pep5, hits give low values 0.997 | S. cerevisiae deletion strains, locus YMR263W, strain SAP30, hits give low values 1.03 | S. cerevisiae deletion strains, locus YMR307W, strain GAS1, hits give low values 0.943 and 0.968 | S. cerevisiae deletion strains, locus YNL067W, strain RPL9B, hits give low values 1.02 | S. cerevisiae deletion strains, locus YNL071W, strain lat1, hits give low values 0.993 | S. cerevisiae deletion strains, locus YNL128W, strain TEP1, hits give low values 0.995 | S. cerevisiae deletion strains, locus YNL175C, strain NOP13, hits give low values 1.01 | S. cerevisiae deletion strains, locus YNL183C, strain NPR1, hits give low values 0.899 | S. cerevisiae deletion strains, locus YNL197C, strain WHI3, hits give low values 1.01 | S. cerevisiae deletion strains, locus YNL209W, strain ssb2, hits give low values 0.994 | S. cerevisiae deletion strains, locus YNL224C, strain SQS1, hits give low values 1 | S. cerevisiae deletion strains, locus YNL233W, strain BNI4, hits give low values 1.02 | S. cerevisiae deletion strains, locus YNL248C, strain rpa49, hits give low values 0.957 | S. cerevisiae deletion strains, locus YNL250W, strain rad50, hits give low values 1 | S. cerevisiae deletion strains, locus YNL271C, strain bni1, hits give low values 0.993 | S. cerevisiae deletion strains, locus YNL298W, strain CLA4, hits give low values 1.01 | S. cerevisiae deletion strains, locus YNL307C, strain MCK1, hits give low values 0.99 | S. cerevisiae deletion strains, locus YNL322C, strain KRE1 (second series), hits give low values 1 | S. cerevisiae deletion strains, locus YNL322C, strain KRE1, hits give low values 1.01 and 1.02 | S. cerevisiae deletion strains, locus YNR049C, strain mso1, hits give low values 0.996 | S. cerevisiae deletion strains, locus YNR052C, strain pop2, hits give low values 0.981 | S. cerevisiae deletion strains, locus YOL006C, strain TOP1, hits give low values 1.07 | S. cerevisiae deletion strains, locus YOL012C, strain htz1 1.59 | S. cerevisiae deletion strains, locus YOL147C, strain pex11, hits give low values 1.01 | S. cerevisiae deletion strains, locus YOR001W, strain rrp6, hits give low values 0.969 | S. cerevisiae deletion strains, locus YOR061W, strain CKA2, hits give low values 1.01 | S. cerevisiae deletion strains, locus YOR069W, strain VPS5, hits give low values 1.01 | S. cerevisiae deletion strains, locus YOR070C, strain gyp1, hits give low values 0.997 | S. cerevisiae deletion strains, locus YOR080W, strain dia2, hits give low values 1 | S. cerevisiae deletion strains, locus YOR083W, strain WHI5 (second series), hits give low values 1.03 | S. cerevisiae deletion strains, locus YOR083W, strain WHI5, hits give low values 0.968 | S. cerevisiae deletion strains, locus YOR106W, strain vam3, hits give low values 0.977 | S. cerevisiae deletion strains, locus YOR136W, strain idh2, hits give low values 1 | S. cerevisiae deletion strains, locus YOR144C, strain elg1, hits give low values 1 | S. cerevisiae deletion strains, locus YOR184W, strain ser1, hits give low values 0.996 | S. cerevisiae deletion strains, locus YOR231W, strain MKK1, hits give low values 0.974 | S. cerevisiae deletion strains, locus YOR265W, strain rbl2, hits give low values 1 | S. cerevisiae deletion strains, locus YOR270C, strain vph1, hits give low values 0.997 | S. cerevisiae deletion strains, locus YOR290C, strain snf2, hits give low values 0.957 | S. cerevisiae deletion strains, locus YOR316C, strain cot1, hits give low values 0.994 | S. cerevisiae deletion strains, locus YPL051W, strain arl3, hits give low values 0.978 | S. cerevisiae deletion strains, locus YPL055C, strain LGE1, hits give low values 1.05 and 1.01 | S. cerevisiae deletion strains, locus YPL078C, strain atp4, hits give low values 0.963 | S. cerevisiae deletion strains, locus YPL106C, strain sse1, hits give low values 0.993 | S. cerevisiae deletion strains, locus YPL240C, strain hsp82, hits give low values 0.979 | S. cerevisiae deletion strains, locus YPL241C, strain CIN2, hits give low values 1.01 | S. cerevisiae deletion strains, locus YPL256C, strain CLN2, hits give low values 0.975 | S. cerevisiae deletion strains, locus YPR119W, strain clb2, hits give low values 0.997 | S. cerevisiae deletion strains, locus YPR141C, strain kar3, hits give low values 1 | S. cerevisiae deletion strains, locus YPR163C, strain tif3, hits give low values 1 | S. cerevisiae deletion strains, locus YPR167C, strain met16, hits give low values 0.991 | S. cerevisiae deletion strains, strain wtn01, hits give low values 1 | S. cerevisiae strains, strain wild type, hits give low values 1.01
